Data taken from PubChem BioAssay AID1159580 (chemical genetic matrix, 2015).
Screen size: about 5,500 compounds; about 2,000 (36%) were called active. Another 18% or so got no clear call; they are omitted. Rule as the data show it: active = normalized growth mostly below about 0.91 (no sharp cut-off); inconclusive = no clear call, values can overlap the other calls; inactive = mostly above about 0.92. The list shows a part of the results.

Experiment: chemical genetic growth profiling, strain panel (AID 1159580);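 also: tested at 20 µM; growth read once vehicle control cultures reached saturation at 30 °C; 1 = growth at the plate median or of vehicle wells; lower values mean less growth of the strain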
Conditions: S. cerevisiae deletion strains, growth OD
[1] = locus YDL101C, strain DUN1, hits give low values
[2] = locus YHR030C, strain SLT2, hits give low values

Measured: normalized growth

Cc1nc(-c2nnc(Sc3ccc(C(F)(F)F)cc3[N+](=O)[O-])n2C)cs1
inactive: locus YAL013W, strain DEP1, hits give low values 1.01 | locus YBR229C, strain ROT2, hits give low values 1.01 | locus YCL061C, strain MRC1, hits give low values 0.995 | [1] 1 | locus YDR150W, strain NUM1, hits give low values 0.993 | locus YEL061C, strain CIN8, hits give low values 0.998 | locus YGR078C, strain PAC10, hits give low values 1.01 | [2] 0.965 | locus YHR087W, strain rtc3, hits give low values 1.02 | locus YJR043C, strain POL32, hits give low values 1.01 | locus YJR075W, strain HOC1, hits give low values 0.987 | locus YLR039C, strain RIC1, hits give low values 0.965 | locus YLR058C, strain SHM2 (second series), hits give low values 1.01 | locus YLR085C, strain ARP6, hits give low values 1.14 | locus YLR262C, strain YPT6, hits give low values 0.844 | locus YML094W, strain GIM5, hits give low values 1.01 | locus YMR219W, strain ESC1, hits give low values 1 | locus YMR263W, strain SAP30, hits give low values 1.02 | locus YNL153C, strain GIM3, hits give low values 0.998 | locus YNL298W, strain CLA4 (second series), hits give low values 1.01 | locus YNL322C, strain KRE1, hits give low values 1 | locus YNR030W, strain Alg12, hits give low values 1.01 | locus YPL055C, strain LGE1, hits give low values 1.02 | locus YPL241C, strain CIN2, hits give low values 1 | locus YPR135W, strain CTF4, hits give low values 0.956

Cc1ccc(S(=O)(=O)n2c(Sc3ccc([N+](=O)[O-])cc3[N+](=O)[O-])nc3cc(C)ccc32)cc1
active: [2] 0.839 | locus YLR113W, strain HOG1, hits give low values 0.748
inactive: locus YAR019C, strain CDC15, hits give low values 0.996 | locus YBL105C, strain PKC1, hits give low values 0.972 | locus YBR135W, strain CKS1, hits give low values 0.983 | locus YBR136W, strain MEC1, hits give low values 0.986 | locus YBR160W, strain CDC28, hits give low values 0.986 | locus YDL017W, strain CDC7, hits give low values 0.986 | locus YDL028C, strain MPS1, hits give low values 0.992 | [1] 0.989 | locus YDL108W, strain KIN28, hits give low values 0.987 | locus YDL132W, strain cdc53, hits give low values 0.989 | locus YDL214C, strain PRR2, hits give low values 0.947 | locus YDR052C, strain DBF4, hits give low values 0.987 | locus YDR054C, strain cdc34, hits give low values 0.986 | locus YDR226W, strain ADK1, hits give low values 0.987 | locus YDR477W, strain SNF1, hits give low values 0.968 | locus YER123W, strain YCK3, hits give low values 0.92 | locus YER133W, strain GLC7, hits give low values 0.945 | locus YFL009W, strain cdc4, hits give low values 0.989 | locus YFL029C, strain CAK1, hits give low values 0.988 | locus YFR003C, strain YPI1, hits give low values 0.986 | locus YFR019W, strain FAB1, hits give low values 0.961 | locus YFR028C, strain CDC14, hits give low values 0.99 | locus YGR040W, strain KSS1, hits give low values 0.97 | locus YGR052W, strain FMP48, hits give low values 0.966 | locus YGR092W, strain DBF2, hits give low values 0.86 | locus YHR079C, strain IRE1, hits give low values 0.884 | locus YHR082C, strain KSP1, hits give low values 1.04 | locus YHR205W, strain SCH9, hits give low values 0.868 | locus YIL147C, strain SLN1, hits give low values 0.99 | locus YJL095W, strain BCK1, hits give low values 0.879 | locus YJL128C, strain PBS2, hits give low values 0.939 | locus YJL157C, strain FAR1, hits give low values 0.936 | locus YJR016C, strain ILV3, hits give low values 0.986 | locus YJR066W, strain TOR1 (second series), hits give low values 0.898 | locus YJR066W, strain TOR1, hits give low values 1 | locus YKL048C, strain ELM1, hits give low values 0.947 | locus YKL067W, strain YNK1, hits give low values 0.935 | locus YKL101W, strain HSL1, hits give low values 0.917 | locus YKL193C, strain SDS22, hits give low values 0.996 | locus YKL203C, strain TOR2, hits give low values 1 | locus YLR133W, strain CKI1, hits give low values 0.932 | locus YLR403W, strain SFP1, hits give low values 0.917 | locus YML070W, strain DAK1, hits give low values 0.926 | locus YMR001C, strain CDC5, hits give low values 0.987 | locus YMR205C, strain PFK2 (second series), hits give low values 0.947 | locus YMR277W, strain FCP1, hits give low values 0.988 | locus YNL006W, strain LST8, hits give low values 0.971 | locus YNL020C, strain ARK1, hits give low values 0.898 | locus YNL161W, strain CBK1, hits give low values 0.968 | locus YNL183C, strain NPR1, hits give low values 0.958 | locus YNL207W, strain RIO2, hits give low values 0.984 | locus YNL222W, strain SSU72, hits give low values 0.975 | locus YNL307C, strain MCK1 (second series), hits give low values 0.901 | locus YOL078W, strain AVO1, hits give low values 0.987 | locus YOL136C, strain PFK27, hits give low values 0.919 | locus YOR061W, strain CKA2, hits give low values 0.873 | locus YOR119C, strain RIO1, hits give low values 1.03 | locus YOR231W, strain MKK1, hits give low values 0.887 | locus YOR329C, strain SCD5, hits give low values 0.968 | locus YPL031C, strain PHO85, hits give low values 0.951 | locus YPL153C, strain RAD53, hits give low values 0.964 | locus YPL204W, strain HRR25, hits give low values 0.931 | locus YPL209C, strain IPL1, hits give low values 0.971 | locus YPL256C, strain CLN2, hits give low values 0.862 | locus YPR025C, strain CCL1, hits give low values 0.988 | locus YPR106W, strain ISR1, hits give low values 0.989 | locus YPR111W, strain DBF20, hits give low values 0.966 | strain NNK1, hits give low values 0.982 | strain TSCII, hits give low values 0.986
